FLuc modulator – qHTS profiling assay for firefly luciferase inhibitor/activator using purifed enzyme and Km concentrations of substrates (counterscreen for miR-21 project); Luciferin 4-monooxygenase (Photinus pyralis), P08659; purified FLuc, Km substrates, luminescence inhibition; Potency, µM (top dose mostly 57.5 µM), without a hit: top-dose activity change, negative = inhibition, usual class: inhibitors; 6.9% of 360,000 active; AID 588342, 2011;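 note: plate controls were vehicle for no effect and reference inhibitor for full effect; nearly all actives have a fitted effect of over 55% in size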
Target sequence (P08659 whole entry, looked up): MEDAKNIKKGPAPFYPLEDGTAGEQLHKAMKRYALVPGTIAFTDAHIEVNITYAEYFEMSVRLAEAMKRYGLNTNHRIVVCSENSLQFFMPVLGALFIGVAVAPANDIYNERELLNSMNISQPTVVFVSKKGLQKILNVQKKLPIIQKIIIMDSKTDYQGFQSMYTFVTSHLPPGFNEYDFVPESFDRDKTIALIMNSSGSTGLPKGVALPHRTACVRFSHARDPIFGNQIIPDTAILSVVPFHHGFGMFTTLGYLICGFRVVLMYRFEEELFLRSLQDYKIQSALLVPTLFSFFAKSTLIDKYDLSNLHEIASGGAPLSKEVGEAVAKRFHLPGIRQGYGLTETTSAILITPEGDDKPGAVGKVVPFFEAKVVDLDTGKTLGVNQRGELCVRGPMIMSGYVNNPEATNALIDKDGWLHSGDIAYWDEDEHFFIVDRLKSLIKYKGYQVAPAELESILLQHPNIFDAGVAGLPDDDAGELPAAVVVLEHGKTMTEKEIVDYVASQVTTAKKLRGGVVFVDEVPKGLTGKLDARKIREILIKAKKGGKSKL
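Purified P. pyralis luciferase, 10 nM final, with Km-level 10 uM D-luciferin and 10 uM ATP in 50 mM Tris acetate pH 7.5, 10 mM Mg acetate, 0.01% Tween-20, 0.05% BSA; 6-point qHTS titration about 60 µM downward; luminescence read.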
NPC1 prom act – qHTS Assay for NPC1 Promoter Activators. Huh7 NPC1 promoter luciferase reporter, 24 h. Potency, µM (titrated, usually from 9.22 µM), without a hit: at the top dose activation, actives largely listed as activators. 2.4% of 320,000 active. AID 485313, 2010; note: % of control where 0% means no effect; nearly all actives have a fitted effect of over 60% in size
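Stably transfected Huh7 (NPC1 promoter→luciferase), 1500 cells/well in Opti-MEM + 10% FBS, 2 h settle, then compound 24 h at 37 °C. Luminescence after 10 min with Amplite reagent.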
ELG1 genotoxic – qHTS screen for small molecules that induce genotoxicity in human embryonic kidney (HEK293T) cells expressing luciferase-tagged ELG1 | Potency, µM (series often up to 46 µM), inactives show at the top dose activity change, positive = activation, usual class: activators | AID 504466, 2011 | 1.3% of 330,000 active | HEK293T ELG1-luciferase reporter, luminescence, 16 h; note: % of control where 0% means no effect; nearly all actives have a fitted effect of over 60% in size
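HEK293T cells expressing luciferase-tagged ELG1 were exposed to compound or DMSO vehicle for 16 hr at 37 °C and 5% CO2. Luciferase activity was then measured with ONE-Glo after 30 min at room temperature.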
ELG1 repair inh – qHTS screen for small molecules that inhibit ELG1-dependent DNA repair in human embryonic kidney (HEK293T) cells expressing luciferase-tagged ELG1; Potency, µM (top dose mostly 46.1 µM), without a hit: at the top dose activity change, negative = inhibition, usual class: inhibitors; 2.3% of 330,000 active; HEK293T ELG1-luciferase reporter, luminescence, 16 h; DNA damage induced by 5-fluorouridine; note: % is set by controls: 0 for no effect and ±100 for the full control effect; nearly all actives have a fitted effect of over 55% in size
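5-Fluorouridine DNA damage + compound/DMSO, 2,000 cells/well, 16 h, 37 °C/5% CO2. ONE-Glo, 30 min RT, luminescence. Readout = decrease in reporter signal.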
SMN2 splice up – qHTS Assay for Enhancers of SMN2 Splice Variant Expression | 2.8% of 210,000 active | Potency, µM (titrated, usually from 46.1 µM), without a hit: at the highest dose activity change, positive = activation, usual class: activators | HEK293 SMN2-luciferase splicing reporter, luminescence, 30-36 h; note: % of control where 0% means no effect; nearly all actives have a fitted effect of over 55% in size
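HEK293 cells carry an SMN2 minigene-luciferase reporter in which exon 7 inclusion puts luciferase in frame. Cells were seeded at 2000 cells/well, attached for 10-12 hours, then exposed to compounds for 30-36 hours at 37C before ONE-Glo luminescence.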
Rab9 prom act – qHTS Assay for Rab9 Promoter Activators | Potency, µM (titrated, usually from 9.22 µM), without a hit: top-dose activation, negative = inhibition, hits mostly activators | Huh7 Rab9 promoter-luciferase reporter, luminescence, 24 h | 2.8% of 320,000 active; note: % of control where 0% means no effect; nearly all actives have a fitted effect of over 60% in size
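Rab9 promoter-driven luciferase in stably transfected Huh7 cells; 1500 cells/well rested 2 h, exposed to compound in DMSO for 24 h at 37 °C, 5% CO2. Luminescence read 10 min after adding luciferase reagent at ambient temperature.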
Numbers without * were called inactive; ? = inconclusive; . = no result shown; [ ] = dose if it differs, or a comment. In the library only some 9.4% were active in any assay of this set; here they are far more common. Calls come from the whole dose curve; as a rule, active = well fitted curve in the direction sought with a large enough effect; inconclusive = small, poorly fitted or top-dose-only effect, or another doubt; inactive = no such curve, though single readings can be large; an effect the other way counts as inactive or inconclusive. Potency is the fitted concentration of half-maximal effect.

SMILES	FLuc modulator	NPC1 prom act	ELG1 genotoxic	ELG1 repair inh	SMN2 splice up	Rab9 prom act
Cc1nn(C)c(C)c1CNC(=O)Nc1cccc(Cl)c1	?	21%	-1%	?	.	?
CCOc1cc(C(N)=O)cc(Br)c1OC	-2%	-1%	-10%	5.2µM*	4%	-6%
N#C/C(=C\c1ccncc1)c1ccccn1	-3%	-3%	-4%	-21%	.	6%
Cc1ccccc1C(=O)Nc1cccc(C(=O)N/N=C/c2ccc3c(c2)OCO3)c1	3µM*	17%	7%	-1%	.	?
CN1CCN(CC(=O)Nc2nc3ccccc3s2)CC1	-1%	-3%	3%	?	.	14%
COc1ccc(-c2cc(C(F)(F)F)n3nc(C(=O)NCC45CC6CC(CC(C6)C4)C5)cc3n2)cc1	-10%	.	.	.	-3%	.
CC(=O)c1ccc(NC(=O)/C=C/c2ccc(C)cc2)cc1	?	-5%	10%	?	12%	-8%
Cc1ccsc1/C=N/Nc1ncnc2nc[nH]c12	19µM*	2.5µM*	15µM*	?	11µM*	3.5µM*
Cc1ncc(COC(=O)C(C)C)c2cc(C(=O)Nc3ccccc3C(F)(F)F)c(=O)oc12	3%	.	.	.	.	.
Cc1ccn2c(Nc3ccc4c(c3)OCO4)c(-c3ccc(O)cc3)nc2c1	?	-3%	12%	19%	7%	-5%
COc1cc(C2NC(=O)C(C#N)=C(S)N2c2ccc(C)cc2)ccc1OC(C)C (centres undefined)	15µM*	1%	?	?	-31%	0%
COc1cccc(-n2cnc3scc(-c4cccs4)c3c2=O)c1	-2%	3%	-3%	0%	-7%	1%
CCOC(=O)C1CCCN(c2cc(C)nc3cc(-c4ccc(Cl)cc4)nn23)C1 (centres undefined)	-27%	-5%	-4%	26µM*	?	2%
CCOC(=O)c1nn(-c2ccc(Br)cc2)cc1C(=O)c1cccc2ccccc12	6.7µM*	20%	17%	?	?	?
O=C(/C=C/c1ccccc1)Nc1ccc(Cl)cn1	2.7µM*	?	?	?	13µM*	?
CCOC(=O)/C(C)=N/NC(C)=O	.	.	.	.	0%	.
CCOC(=O)c1sc(N)c(C(=O)Nc2ccccc2)c1C	?	22%	17%	?	.	2.8µM*
CCN(CC)C(=O)c1sc(NC(=O)c2ccc3c(c2)OCO3)c(C(N)=O)c1C	19µM*	?	5%	?	.	?
O=C(Nc1ccc(O)cc1C(=O)O)c1ccc(NC(=O)c2ccco2)cc1	?	1%	-5%	?	.	-3%
NC(=O)c1ccc(NC(=O)COC(=O)c2c3c(nc4ccccc24)/C(=C\c2cccs2)CCC3)cc1	?	-32%	-16%	7.3µM*	-54%	-36%
COc1ccc(C(=O)NCC(=O)N=Nc2c(O)n(Cc3ccccc3)c3ccccc23)cc1OC	1%	-6%	-2%	?	28%	-8%
COc1ccc(NC(=O)O/N=C/c2c(C)nn(C(C)(C)C)c2C)cc1	0.38µM*	0.35µM*	1.6µM*	?	.	0.32µM*
COc1cccc(CNC(=O)c2ccc(C3SCCS3)cc2)c1	17µM*	4%	17%	?	.	6%
COc1ccc(NC(=O)CN2CCCN(Cc3ccc(Cl)cc3)S2(=O)=O)cc1Cl	-12%	.	.	.	-24%	.
COc1c(C)cc(S(=O)(=O)NCCc2c(C)[nH]c3ccccc23)c(C)c1C	3%	.	.	.	-8%	.
Cc1cccc(C(=O)NC2(C(F)(F)F)N=C(c3ccccc3)N(Cc3ccccc3)C2=O)c1 (centres undefined)	8%	.	.	.	-13%	.
NNC(=O)c1cccc(COc2ccc3c(c2)CCC3)c1	2.4µM*	0.22µM*	?	?	0.4µM*	0.32µM*

Screens: PubChem, National Center for Advancing Translational Sciences (NCATS)
